These results are taken from PubChem BioAssay (NCI).

A short description of experiment [1]: NCI Yeast Anticancer Drug Screen. Data for the rad50 strain (AID 155).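 Further: 0% = growth of vehicle-only cultures of the same strain.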 The settings on record: S. cerevisiae rad50 strain growth inhibition, hits give high values. An outline of the steps: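 Cells are treated with compound, grown, and their growth is then scored against vehicle-only cultures of the same repair-deficient yeast strain.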
Experiment [2] in a line: NCI Yeast Anticancer Drug Screen. Data for the mec2-1 strain (AID 157). The settings on record: S. cerevisiae mec2-1 strain, hits give high values. The gist of the method:
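Mutant yeast (mec2-1) grown with compound; growth inhibition relative to vehicle control reported.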

The nature of experiment [3]: NCI Yeast Anticancer Drug Screen. Data for the sgs1 mgt1 strain (AID 161).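 Further: 0% = growth of cultures given vehicle only.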 Conditions: S. cerevisiae sgs1 mgt1 strain, hits give high values. The gist of the method: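 Yeast cells carrying a defined DNA-repair defect were exposed to test compounds. Growth inhibition was measured relative to vehicle-treated controls.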
Experiment [4] is described as follows: NCI Yeast Anticancer Drug Screen. Data for the cln2 rad14 strain (AID 165).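 Further: 0% = growth equal to vehicle treated cultures.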 Conditions: S. cerevisiae cln2 rad14 strain, hits give high values. An outline of the steps: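 Readout is yeast growth inhibition versus vehicle-treated controls, using a strain with cln2 and rad14 alterations exposed to compound.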
Experiment [5] in a line: NCI Yeast Anticancer Drug Screen. Data for the bub3 strain (AID 167). Conditions: S. cerevisiae bub3 mutant strain, hits give high values. The gist of the method: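 Part of a panel of yeast mutants defective in DNA damage repair or cell cycle regulation. Each strain is grown with compound, and inhibition is calculated relative to solvent-treated cultures.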
A short description of experiment [6]: NCI Yeast Anticancer Drug Screen. Data for the mlh1 rad18 strain (AID 175). The settings on record: S. cerevisiae mlh1 rad18 strain growth inhibition, hits give high values. The gist of the method: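 Genetically defined yeast (DNA repair-deficient) exposed to compounds; growth inhibition determined relative to vehicle.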
Where [7] appears, read: at 5.0 µM (retest, dose inferred, filed as 0.5).
Setting [8] is: at 50.0 µM (retest, dose inferred, filed as 5.0).

The structures appear in SMILES notation. This is part of a sample that, as a whole, favours compounds with a hit. Of some 79,000 tested, about 15% had one in any assay. A number with no mark means an inactive call. Active and inactive are the calls of the source. No stated cut-off is given here; in the data, active means growth inhibition above about 70%; inactive means the rest.

In the case of `COC1/C=C/OC2(C)Oc3c(C)c(O)c4c(c3C2=O)C(=O)C=C(NC(=O)/C(C)=C\C=C\C(C)C(OC=O)C(C)C(O)C(C)C(OC(C)=O)C1C)C4=O` (stereo not given), the growth inhibition was -15% in experiment [1] (setting [7]); -4% in experiment [1] (setting [8]); 47% in experiment [1] (at 50.0 µM); 1% in experiment [2] (setting [7]); 3% in experiment [2] (setting [8]); 53.5% in experiment [2] (at 50.0 µM). The growth inhibition in experiment [3] (setting [7]) is -12%; in experiment [3] (setting [8]) it was 29%; in experiment [3] (at 50.0 µM), 52.5%; in experiment [4] (setting [7]), -5%; in experiment [4] (setting [8]), 3%; in experiment [4] (at 50.0 µM), 79% (active). The growth inhibition is -8% in experiment [5] (setting [7]); 5% in experiment [5] (setting [8]); 49.6% in experiment [5] (at 50.0 µM); 11% in experiment [6] (setting [7]); 27% in experiment [6] (setting [8]); 55.7% in experiment [6] (at 50.0 µM).

As to `Cc1ccc(NS(=O)(=O)c2ccc(C)cc2)cc1`, the growth inhibition in experiment [1] (setting [7]) is -7%; in experiment [1] (setting [8]), 92% (active); in experiment [1] (at 50.0 µM) it was 37.6%; in experiment [2] (setting [7]), -8%; in experiment [2] (setting [8]), 92% (active); in experiment [2] (at 50.0 µM), 14.1%. Moreover, the growth inhibition is -11% in experiment [3] (setting [7]); 92% (active) in experiment [3] (setting [8]); 26.8% in experiment [3] (at 50.0 µM); -6% in experiment [4] (setting [7]); 68% in experiment [4] (setting [8]); 22.4% in experiment [4] (at 50.0 µM). Further, the growth inhibition in experiment [5] (setting [7]) is -6%; in experiment [5] (setting [8]), 90% (active); in experiment [5] (at 50.0 µM) it was 28.6%; in experiment [6] (setting [7]) it was -4%; in experiment [6] (setting [8]) it was 86% (active); in experiment [6] (at 50.0 µM), 47.1%.

On to `O=Nc1c(-c2cccc([N+](=O)[O-])c2)nc2cnccn12`, for which the growth inhibition is 39% in experiment [1] (setting [7]); 99% (active) in experiment [1] (setting [8]); 97.7% (active) in experiment [1] (at 50.0 µM); 24% in experiment [2] (setting [7]); 99% (active) in experiment [2] (setting [8]); 98.5% (active) in experiment [2] (at 50.0 µM). Moreover, the growth inhibition in experiment [3] (setting [7]) was 54%; in experiment [3] (setting [8]), 99% (active); in experiment [3] (at 50.0 µM), 95.7% (active); in experiment [4] (setting [7]), 23%; in experiment [4] (setting [8]), 99% (active); in experiment [4] (at 50.0 µM) it was 99.3% (active). For the same compound, the growth inhibition is 4% in experiment [5] (setting [7]); 99% (active) in experiment [5] (setting [8]); 99.7% (active) in experiment [5] (at 50.0 µM); 58% in experiment [6] (setting [7]); 99% (active) in experiment [6] (setting [8]); 97.5% (active) in experiment [6] (at 50.0 µM).

As to `NCCSC1(O)C(=O)c2ccccc2-c2ccccc21` (stereo not given), the growth inhibition in experiment [1] (setting [7]) is 6%; in experiment [1] (setting [8]) it was 98% (active); in experiment [1] (at 50.0 µM), 98.8% (active); in experiment [2] (setting [7]), 84% (active); in experiment [2] (setting [8]), 99% (active); in experiment [2] (at 50.0 µM), 98.2% (active). Further, the growth inhibition in experiment [3] (setting [7]) is 32%; in experiment [3] (setting [8]), 99% (active); in experiment [3] (at 50.0 µM) it was 99.1% (active); in experiment [4] (setting [7]), -14%; in experiment [4] (setting [8]), 99% (active); in experiment [4] (at 50.0 µM) it was 96.2% (active). In addition, the growth inhibition in experiment [5] (setting [7]) was 79% (active); in experiment [5] (setting [8]), 99% (active); in experiment [5] (at 50.0 µM), 97.8% (active); in experiment [6] (setting [7]), 57%; in experiment [6] (setting [8]) it was 99% (active); in experiment [6] (at 50.0 µM) it was 98.8% (active).

Regarding `Nc1c(/C=C/c2cc3cc(C4=NCCN4)ccc3o2)[nH]c2cc(C3=NCCN3)ccc12`, the growth inhibition was 13% in experiment [1] (setting [7]); 98% (active) in experiment [1] (setting [8]); 97.5% (active) in experiment [1] (at 50.0 µM); 22% in experiment [2] (setting [7]); 98% (active) in experiment [2] (setting [8]); 98% (active) in experiment [2] (at 50.0 µM). For the same compound, the growth inhibition in experiment [3] (setting [7]) is -2%; in experiment [3] (setting [8]), 99% (active); in experiment [3] (at 50.0 µM), 98.2% (active); in experiment [4] (setting [7]), -22%; in experiment [4] (setting [8]), 97% (active); in experiment [4] (at 50.0 µM), 97.4% (active). In addition, the growth inhibition is 7% in experiment [5] (setting [7]); 98% (active) in experiment [5] (setting [8]); 97% (active) in experiment [5] (at 50.0 µM); 13% in experiment [6] (setting [7]); 97% (active) in experiment [6] (setting [8]); 97.8% (active) in experiment [6] (at 50.0 µM).

As for `O=c1[nH]c2ccccc2nc1CBr`, the growth inhibition is 5% in experiment [1] (setting [7]); 95% (active) in experiment [1] (setting [8]); 30.9% in experiment [1] (at 50.0 µM); 16% in experiment [2] (setting [7]); 99% (active) in experiment [2] (setting [8]); 71.2% (active) in experiment [2] (at 50.0 µM). Moreover, the growth inhibition in experiment [3] (setting [7]) is 8%; in experiment [3] (setting [8]), 98% (active); in experiment [3] (at 50.0 µM), 91.2% (active); in experiment [4] (setting [7]), 0%; in experiment [4] (setting [8]) it was 95% (active); in experiment [4] (at 50.0 µM), 1.85%. Besides, the growth inhibition is 14% in experiment [5] (setting [7]); 98% (active) in experiment [5] (setting [8]); 90.2% (active) in experiment [5] (at 50.0 µM); 16% in experiment [6] (setting [7]); 99% (active) in experiment [6] (setting [8]); 91.1% (active) in experiment [6] (at 50.0 µM).

With `CNC(=S)N/N=C/c1nccc(-c2ccccc2)c1C`, the growth inhibition in experiment [1] (setting [7]) was 4%; in experiment [1] (setting [8]) it was 93% (active); in experiment [1] (at 50.0 µM), 23.8%; in experiment [2] (setting [7]), -2%; in experiment [2] (setting [8]), 96% (active); in experiment [2] (at 50.0 µM), 48.9%. In addition, the growth inhibition in experiment [3] (setting [7]) is 3%; in experiment [3] (setting [8]) it was 96% (active); in experiment [3] (at 50.0 µM), 41.8%; in experiment [4] (setting [7]), -9%; in experiment [4] (setting [8]) it was 94% (active); in experiment [4] (at 50.0 µM) it was 39.1%. Also, the growth inhibition in experiment [5] (setting [7]) is 2%; in experiment [5] (setting [8]), 94% (active); in experiment [5] (at 50.0 µM), -2.75%; in experiment [6] (setting [7]) it was -3%; in experiment [6] (setting [8]) it was 93% (active); in experiment [6] (at 50.0 µM), 74.7% (active).

As for `COc1ccc(NC(=O)CCC(NS(=O)(=O)c2ccc(C)cc2)C(=O)O)cc1` (stereo not given), the growth inhibition in experiment [1] (setting [7]) was -6%; in experiment [1] (setting [8]) it was -3%; in experiment [1] (at 50.0 µM), 19.4%; in experiment [2] (setting [7]), -4%; in experiment [2] (setting [8]) it was -5%; in experiment [2] (at 50.0 µM) it was 8.6%. The growth inhibition in experiment [3] (setting [7]) was -7%; in experiment [3] (setting [8]) it was -23%; in experiment [3] (at 50.0 µM), 7.7%; in experiment [4] (setting [7]), -8%; in experiment [4] (setting [8]), -17%; in experiment [4] (at 50.0 µM) it was 10.4%. Moreover, the growth inhibition in experiment [5] (setting [7]) is -2%; in experiment [5] (setting [8]), 2%; in experiment [5] (at 50.0 µM), 51.9%; in experiment [6] (setting [7]), -3%; in experiment [6] (setting [8]), -3%; in experiment [6] (at 50.0 µM), 19.1%.

In the case of `NNc1cc([N+](=O)[O-])ccc1Cl`, the growth inhibition in experiment [1] (setting [7]) was 5%; in experiment [1] (setting [8]), 93% (active); in experiment [1] (at 50.0 µM), 88.5% (active); in experiment [2] (setting [7]), 6%; in experiment [2] (setting [8]), 68%; in experiment [2] (at 50.0 µM), 91.2% (active). In addition, the growth inhibition in experiment [3] (setting [7]) was -8%; in experiment [3] (setting [8]), 84% (active); in experiment [3] (at 50.0 µM) it was 90.8% (active); in experiment [4] (setting [7]), 4%; in experiment [4] (setting [8]), 38%; in experiment [4] (at 50.0 µM), 68%. The growth inhibition in experiment [5] (setting [7]) was 24%; in experiment [5] (setting [8]), 94% (active); in experiment [5] (at 50.0 µM), 95.1% (active); in experiment [6] (setting [7]), -20%; in experiment [6] (setting [8]) it was 95% (active); in experiment [6] (at 50.0 µM), 98.5% (active).

On to `CC(=O)Nc1cccc2ccc(C)cc12`, for which the growth inhibition is 0% in experiment [1] (setting [7]); 1% in experiment [1] (setting [8]); -5.5% in experiment [1] (at 50.0 µM); 2% in experiment [2] (setting [7]); 4% in experiment [2] (setting [8]); 4.85% in experiment [2] (at 50.0 µM). For the same compound, the growth inhibition in experiment [3] (setting [7]) is 1%; in experiment [3] (setting [8]), 1%; in experiment [3] (at 50.0 µM), -22.9%; in experiment [4] (setting [7]), 1%; in experiment [4] (setting [8]), 5%; in experiment [4] (at 50.0 µM) it was 71.3% (active). In addition, the growth inhibition in experiment [5] (setting [7]) is 1%; in experiment [5] (setting [8]), -1%; in experiment [5] (at 50.0 µM), 23.1%; in experiment [6] (setting [7]), 0%; in experiment [6] (setting [8]), 2%; in experiment [6] (at 50.0 µM), 41.8%.
